What all share (assay): yeast three-hybrid, YBZ-1, SC-Leu-His + 0.5 mM 3-AT, 4 days
Common to all, as to conditions: tags: N-Gal4 AD-HA kept; label: inside an RPR1-promoter hybrid RNA with tandem MS2 sites; ssRNA

One assay has as its target PUM1 PUF domain R5-DHS (Homo sapiens, UniProt Q14671 828-1176, C1007D;R1008H;Q1011S). In a few lines: (§1)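 Each repeat of the Pumilio-1 PUF domain was randomized at its three base-contacting residues, and these libraries were co-expressed from a centromeric plasmid with matching RNA elements in strain YBZ-1. After four days on SC-Leu (input) or SC-Leu-His + 0.5 mM 3-AT (selection), the repeat regions were PCR-amplified and Illumina-sequenced. The interaction score compares variant frequency between input and selection as a log change, computed in log2 with a pseudocount of 1 for absent variants.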

For another assay, the target named is PUM1 PUF domain R5-GWL (Homo sapiens, UniProt Q14671 828-1176, C1007G;R1008W;Q1011L). In a few lines:
as §1

The next assay has as its target T1, PUM1 PUF domain R6-LFT (Homo sapiens, UniProt Q14671 828-1176, N1043L;Y1044F;Q1047T).
T1 sequence: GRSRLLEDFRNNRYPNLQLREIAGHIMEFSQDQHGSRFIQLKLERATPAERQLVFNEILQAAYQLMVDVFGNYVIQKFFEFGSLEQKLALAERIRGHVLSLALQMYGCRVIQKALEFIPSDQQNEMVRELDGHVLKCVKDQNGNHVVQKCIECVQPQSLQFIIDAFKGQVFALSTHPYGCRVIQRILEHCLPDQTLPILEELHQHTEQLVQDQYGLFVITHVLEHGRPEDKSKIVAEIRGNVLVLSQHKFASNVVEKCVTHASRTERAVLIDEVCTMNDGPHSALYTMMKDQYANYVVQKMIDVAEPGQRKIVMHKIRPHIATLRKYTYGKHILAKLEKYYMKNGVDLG
In a few lines: as §1

The target in the next assay is PUM1 PUF domain R4-CRV (Homo sapiens, UniProt Q14671 828-1176, N971C;H972R;Q975V). In outline: as §1
Another assay deals with PUM1 PUF domain R4-DYL (Homo sapiens, UniProt Q14671 828-1176, N971D;H972Y;Q975L). In a few lines:
as §1

The target in the next assay is PUM1 PUF domain R8-KFT (Homo sapiens, UniProt Q14671 828-1176, N1122K;Y1123F;Q1126T). In outline: as §1
Another assay concerns the target T2, PUM1 PUF domain R6-FYA (Homo sapiens, UniProt Q14671 828-1176, N1043F;Q1047A).
T2 sequence: T1 sequence with L216F, F217Y, T220A
In outline:
as §1

The target of another assay is PUM1 PUF domain R3-GHH (Homo sapiens, UniProt Q14671 828-1176, C935G;R936H;Q939H). In a few lines: as §1
In the next assay the target is PUM1 PUF domain R3-RIC (Homo sapiens, UniProt Q14671 828-1176, C935R;R936I;Q939C). In outline:
as §1

In the next assay the target is PUM1 PUF domain R5-DME (Homo sapiens, UniProt Q14671 828-1176, C1007D;R1008M;Q1011E). In outline: as §1

Positions count from the first letter of the chain named.

Chain of PUM1 PUF domain R5-GWL (Q14671 828-1176 C1007G/R1008W/Q1011L): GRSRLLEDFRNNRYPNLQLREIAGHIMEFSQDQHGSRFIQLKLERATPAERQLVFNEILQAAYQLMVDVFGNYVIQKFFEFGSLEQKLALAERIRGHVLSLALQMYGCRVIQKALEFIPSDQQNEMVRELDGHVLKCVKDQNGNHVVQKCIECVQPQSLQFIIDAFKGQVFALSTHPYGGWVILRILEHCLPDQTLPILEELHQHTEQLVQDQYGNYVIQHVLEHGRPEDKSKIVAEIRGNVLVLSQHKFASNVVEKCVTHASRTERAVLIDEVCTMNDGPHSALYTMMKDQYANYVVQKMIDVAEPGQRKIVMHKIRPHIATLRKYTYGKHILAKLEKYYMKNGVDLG

For the sequence “GGCUAGAACUAGUGGAUCCCCCGGCGCCCGGCGGCUCGAGCCCGGGUAAGUGUUAAUAGUCUGCAUGCCGCCGGGCGCCAUGCCUGCAGGUCGACUCUAGAAAACAUG”, the binding signal with PUM1 PUF domain R5-DHS is 4.63 log2 enrichment (interaction score); with PUM1 PUF domain R5-GWL it was 3.36 log2 enrichment (interaction score).

With “GGCUAGAACUAGUGGAUCCCCCGGCGCCCGGCGGCUCGAGCCCGGGUAAGUGAAAAUAGUCUGCAUGCCGCCGGGCGCCAUGCCUGCAGGUCGACUCUAGAAAACAUG”, the binding signal with PUM1 PUF domain R6-LFT is 6.33 log2 enrichment (interaction score).

As for “GGCUAGAACUAGUGGAUCCCCCGGCGCCCGGCGGCUCGAGCCCGGGUAAGUGUAAAUAGUCUGCAUGCCGCCGGGCGCCAUGCCUGCAGGUCGACUCUAGAAAACAUG”, the binding signal with PUM1 PUF domain R4-CRV was 2.54 log2 enrichment (interaction score); in the assay with PUM1 PUF domain R4-DYL it was 6.7 log2 enrichment (interaction score); with PUM1 PUF domain R8-KFT, 4.46 log2 enrichment (interaction score); with PUM1 PUF domain R6-FYA it was 4.17 log2 enrichment (interaction score); in the assay with PUM1 PUF domain R3-GHH, 3.86 log2 enrichment (interaction score); in the assay with PUM1 PUF domain R5-GWL, 2.66 log2 enrichment (interaction score).

For the sequence “GGCUAGAACUAGUGGAUCCCCCGGCGCCCGGCGGCUCGAGCCCGGGUAAGUGUAAUUAGUCUGCAUGCCGCCGGGCGCCAUGCCUGCAGGUCGACUCUAGAAAACAUG”, the binding signal with PUM1 PUF domain R3-RIC was 3.78 log2 enrichment (interaction score).

Take “GGCUAGAACUAGUGGAUCCCCCGGCGCCCGGCGGCUCGAGCCCGGGUAAGUGUGAAUAGUCUGCAUGCCGCCGGGCGCCAUGCCUGCAGGUCGACUCUAGAAAACAUG”: the figures for the binding signal with PUM1 PUF domain R5-DME and in the assay with PUM1 PUF domain R5-GWL were 2.8 log2 enrichment (interaction score) and 3.27 log2 enrichment (interaction score), respectively.
